Experimental data from PubChem BioAssay (NCI).
This is part of a sample that, as a whole, favours compounds with a hit. Of some 79,000 tested, about 15% had one in any assay. Unmarked numbers belong to inactive results. Activity calls are given as the source filed them. No stated cut-off is given here; in the data, active means growth inhibition above about 70%; inactive means the rest.

Tests used:
[1] = NCI Yeast Anticancer Drug Screen. Data for the rad50 strain (AID 155);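 further: 0% = growth of vehicle-only cultures of the same strain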; conditions: S. cerevisiae rad50 strain growth inhibition; at 50.0 µM; hits give high values
In short: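 DNA repair mutant yeast, compound exposure, growth read-out; inhibition is taken relative to vehicle.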

[2] = NCI Yeast Anticancer Drug Screen. Data for the mec2-1 strain (AID 157); conditions: S. cerevisiae mec2-1 strain, at 50.0 µM, hits give high values
In short: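 Strain: mec2-1 (DNA repair/cell cycle alteration). Compound exposure, then growth measured; inhibition expressed relative to vehicle.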

[3] = NCI Yeast Anticancer Drug Screen. Data for the sgs1 mgt1 strain (AID 161);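 further: 0% = growth of cultures given vehicle only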; conditions: S. cerevisiae sgs1 mgt1 strain, at 50.0 µM, hits give high values
In short: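 Mutant yeast exposed to compound; growth scored against vehicle-only wells.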

[4] = NCI Yeast Anticancer Drug Screen. Data for the cln2 rad14 strain (AID 165);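 further: 0% = growth equal to vehicle treated cultures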; conditions: S. cerevisiae cln2 rad14 strain, at 50.0 µM, hits give high values
In short: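 Compounds are applied to the cln2 rad14 yeast strain, and growth is then compared with that of vehicle-treated cultures to give inhibition.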

[5] = NCI Yeast Anticancer Drug Screen. Data for the bub3 strain (AID 167); conditions: S. cerevisiae bub3 mutant strain, at 50.0 µM, hits give high values
In short: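 In this screen, a yeast mutant lacking normal mitotic checkpoint function is challenged with compound. Relative growth versus vehicle gives the inhibition value.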

[6] = NCI Yeast Anticancer Drug Screen. Data for the mlh1 rad18 strain (AID 175); conditions: S. cerevisiae mlh1 rad18 strain growth inhibition; at 50.0 µM; hits give high values
In short: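 Read-out is yeast growth inhibition, calculated against vehicle-only controls. The compound was applied to a strain engineered with DNA damage repair alterations.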

| SMILES | growth inhibition [1] | growth inhibition [2] | growth inhibition [3] | growth inhibition [4] | growth inhibition [5] | growth inhibition [6] |
| --- | --- | --- | --- | --- | --- | --- |
| OC1C2CCC(C2)C1CN1CCOCC1 (configuration not stated) | -6% | -3.35% | -8.1% | 1.85% | 4.95% | 1.7% |
| CSc1nnc(N(C(C)C)C(C)C)c2nc[nH]c12 | 9.65% | 11.8% | 16.1% | 47.5% | 14.7% | 4.2% |
| Fc1cccc2nc(-c3ccccc3)cc(OCc3ccccc3)c12 | 0.9% | 8.3% | -30.6% | -1% | 11.8% | -3.4% |
| O=P(c1ccccc1)(c1ccccc1)c1ccccc1OCCCO | 8.3% | 3.2% | 4.35% | 24.8% | 4.4% | 3.15% |
| CO/N=C1/c2sccc2[C@H](NC(=O)C(Cc2ccccc2)NC(=O)OC(C)(C)C)[C@@H]1O (some centres not stated) | -18.2% | -13.1% | -14% | -11.9% | -2.35% | 13.7% |
| O=C(NC1CCCCC1)c1ccccc1Cl | 23.6% | -9.75% | -15.3% | 24.2% | -10.2% | 10.3% |
| CC(C#N)Nc1ccc(Oc2ccc(C(C)(C)c3ccc(Oc4ccc(NC(C)C#N)cc4)cc3)cc2)cc1 (configuration not stated) | 6.25% | -2.6% | -8.3% | 7.1% | -23.6% | -40.1% |
| Nc1ncnc(N)c1NC(=O)c1ccccc1 | -16.4% | -19.6% | -24.4% | -21.4% | 3.25% | 14.6% |
| COc1cccc(-c2cc(=O)c3cccnc3[nH]2)c1 | -49.4% | 3.25% | 28.8% | 7.45% | 26.6% | 13.9% |
| C=CCC(CC=C)(C(=O)Nc1ccc2nc(C)cc(N)c2c1)C(=O)Nc1ccc2nc(C)cc(N)c2c1 | 2.05% | 24.7% | 22.1% | 20.1% | 12.4% | -10.1% |
| CCOc1ccc(N2CCN(C(=O)Nc3ccccc3OC)CC2)cc1 | -4.1% | -6.2% | -1.8% | -47.5% | 21.1% | -3.95% |
| CC/C=C\CCCCC | 0.4% | -13.7% | -12.6% | 0.05% | -10.8% | 4.7% |
| c1ccc(NP2(Nc3ccccc3)=NP(Nc3ccccc3)(Nc3ccccc3)=NP(Nc3ccccc3)(Nc3ccccc3)=N2)cc1 | -12.2% | 5.55% | -10.4% | 15.2% | 17.1% | -2.2% |
| c1ccc2c(c1)CCc1cc3cc4c(nc3nc1-2)-c1ccccc1CC4 | -14.4% | -15.8% | -14.1% | -9.4% | -1.75% | -15.2% |
| CC(=O)c1cc(C)ccc1Br | 7.2% | 6.65% | -16.3% | 0.5% | -7.85% | 7.35% |
| CC(C)=Nn1cnc(C(=N)C#N)c1N | 22.9% | 3.5% | -0.9% | 14.5% | 4.8% | -7.45% |
| N=C(N)SC1CC2CC1C1C=CCC21 (configuration not stated) | 6.65% | -6.6% | 16.4% | -19.1% | 9.05% | 16.2% |
| O=C1C2C(Cl)C(Cl)C(Cl)C(Cl)C2C(=O)N1NC1CCC([N+](=O)[O-])CC1[N+](=O)[O-] (configuration not stated) | -22.9% | -16.4% | -18.5% | 17.4% | 2.5% | 10.1% |
| Cc1cc(C)c(C2=[N+]([O-])ON3CCc4ccccc4C23)c(C)c1 (configuration not stated) | 1.5% | -7.7% | -3.05% | 4.5% | -5.3% | -3.2% |
| Cc1ccc(C2OC(N)=C(O)C2=O)cc1 (configuration not stated) | -43% | 10.2% | -4% | -26.4% | 1.85% | 9.5% |
| C/C(=N/NC(=S)Nc1cccc(Cl)c1)c1cccc(/C(C)=N\NC(=S)Nc2cccc(Cl)c2)n1 | 47% | 46% | 62.6% | 20.3% | 62.4% | 56.9% |

| SMILES | growth inhibition [1] | growth inhibition [2] | growth inhibition [3] | growth inhibition [4] | growth inhibition [5] | growth inhibition [6] |
| --- | --- | --- | --- | --- | --- | --- |
| CC1(C)C=C(C(=O)ON2C(=O)CCC2=O)C(C)(C)N1O | -4.85% | -25.9% | -14.5% | 12.7% | -19.1% | -16.1% |
| c1ccc2scnc2c1 | 21.2% | 7.25% | 13.7% | -24.5% | 29.2% | 37.2% |
| COc1ccc(C(=O)OC2CCCC2)cc1 | 45.8% | 6.95% | 39.5% | -9.5% | 9.6% | 24.7% |
| Cn1c([N+](=O)[O-])cnc1COc1ccc(OCc2ncc([N+](=O)[O-])n2C)cc1 | 4.45% | -20.1% | -0.55% | 27.6% | 0.4% | -2.7% |
| Cc1ccc(NC(=O)c2cc(S(=O)(=O)n3cc[nH]c3=O)c(S)cc2Cl)cc1 | 14.5% | -5.85% | 23.9% | 8.65% | -4.75% | 34% |
| O=[N+]([O-])c1ccc(N=P(c2ccccc2)(c2ccccc2)c2ccccc2)n2nnnc12 | 1.25% | -27.8% | -4.65% | -10.2% | -15.2% | -6.85% |
| C(=Nc1ccc2c(c1)Cc1ccccc1-2)c1ccccn1 | 61.8% | -35.5% | 24.3% | 16.9% | -22.8% | 49.4% |
| NC(=O)CC(NC(=O)OCc1ccccc1)C(N)=O (configuration not stated) | 8.6% | 8.4% | -11.2% | -12.4% | 10.8% | -14.6% |
| O=C(O)C(Cc1cccs1)(Cc1cccs1)C(=O)O | -9% | -4.6% | -2.9% | -18.7% | -9.75% | -2.2% |
| c1ccc(SCCCCSc2ccccc2)cc1 | 17.1% | 5.05% | -2.55% | -38% | 14.1% | 43% |
| N#CCCSc1nnc(N)s1 | -7.85% | -7.9% | -8.65% | 16.9% | -2.95% | -14.8% |
| CC(=O)NC1(C)CC[C@H]2CC1C(C)=NC2(C)C (some centres not stated) | -13.2% | -3.95% | -6.9% | 2.85% | -8.15% | -14.3% |
| CC(=O)c1ccc(NC(=O)CSc2nc(C)nc3c2sc(=S)n3-c2ccccc2)cc1 | -15.1% | -10.8% | -0.1% | -24.1% | -8.2% | -22.1% |
| NC(=O)c1sc(N2CCCC2)nc1N | 13.2% | 23.9% | 22.1% | 0.95% | 9.8% | 9.05% |
| O=C(CCC(=O)OCC1CCCO1)OCC1CCCO1 (configuration not stated) | 1.15% | 2.45% | 4.7% | 4.9% | 5.75% | -2.8% |
| CCOC(=O)c1ccc(NC(=O)Nc2ccc(OC)c([N+](=O)[O-])c2)cc1 | -5.9% | -3.6% | 12.5% | -15.7% | 17.8% | -5.2% |
| NCc1ccccc1 | -2.5% | 7.75% | -2.2% | -41.4% | -18.9% | -3.85% |
| O=C1CSC(c2ccccn2)N1CCN1C(=O)CSC1c1ccccn1 (configuration not stated) | 7.4% | -0.85% | -15.9% | -4.35% | -8.05% | 6.65% |
| CCCCCc1[nH]c(=O)[nH]c(=O)c1S(=O)(=O)N1CCCCC1 | 0.15% | 28.4% | 18.7% | 3.4% | 25.9% | 18.2% |
| O=S(=O)(Nc1nccs1)c1ccc(Cl)cc1 | 25.1% | 46% | 74.2% (active) | 20.4% | 33% | 68.2% |
| O=CN/C=C/c1ccccc1O | -5% | 1.8% | 4.1% | 6.95% | 12.1% | -4.6% |
